Data taken from the supplement of paper PMC10369915.

Target: SHP2 N-SH2 domain T42A
Experiment: log2 enrichment relative to wild-type ITIM peptide; higher = stronger binding

Binder | log2 enrichment
VFSADYGELDF [PD-1 ITIM pTyr223 peptide variant V221A] | -1.17
VFSEDYGELDF [PD-1 ITIM pTyr223 peptide variant V221E] | -1.41
VFSVDYGENDF [PD-1 ITIM pTyr223 peptide variant L226N] | -1.33
VFSVDYGELDN [PD-1 ITIM pTyr223 peptide variant F228N] | -1.38
VFSVDYGELDA [PD-1 ITIM pTyr223 peptide variant F228A] | -1.56
VFSVDYCELDF [PD-1 ITIM pTyr223 peptide variant G224C] | -0.184
NFSVDYGELDF [PD-1 ITIM pTyr223 peptide variant V218N] | 0.14
VFSDDYGELDF [PD-1 ITIM pTyr223 peptide variant V221D] | -1.38
VFSVDYGETDF [PD-1 ITIM pTyr223 peptide variant L226T] | -1.57
VFSVDYGELDQ [PD-1 ITIM pTyr223 peptide variant F228Q] | -1.43
VFSVDYGELQF [PD-1 ITIM pTyr223 peptide variant D227Q] | -0.79
VFSCDYGELDF [PD-1 ITIM pTyr223 peptide variant V221C] | -0.523
VFSVDYGELDD [PD-1 ITIM pTyr223 peptide variant F228D] | -1.56
VFSVDYGELDG [PD-1 ITIM pTyr223 peptide variant F228G] | -1.54
VFSVDYGSLDF [PD-1 ITIM pTyr223 peptide variant E225S] | -0.714
VFSVDYGELDE [PD-1 ITIM pTyr223 peptide variant F228E] | -1.51
VFSVDYGELDS [PD-1 ITIM pTyr223 peptide variant F228S] | -1.4
VFTVDYGELDF [PD-1 ITIM pTyr223 peptide variant S220T] | 0.338
VFSVDYTELDF [PD-1 ITIM pTyr223 peptide variant G224T] | 0.883
VFGVDYGELDF [PD-1 ITIM pTyr223 peptide variant S220G] | -0.124

Binder | log2 enrichment
VFSVDYGGLDF [PD-1 ITIM pTyr223 peptide variant E225G] | -1.11
QFSVDYGELDF [PD-1 ITIM pTyr223 peptide variant V218Q] | 0.0173
VFSVDYGESDF [PD-1 ITIM pTyr223 peptide variant L226S] | -1.51
VFSVDYGEQDF [PD-1 ITIM pTyr223 peptide variant L226Q] | -1.5
VFSVDYGELTF [PD-1 ITIM pTyr223 peptide variant D227T] | -0.714
VFAVDYGELDF [PD-1 ITIM pTyr223 peptide variant S220A] | -0.133
GFSVDYGELDF [PD-1 ITIM pTyr223 peptide variant V218G] | 0.152
VFNVDYGELDF [PD-1 ITIM pTyr223 peptide variant S220N] | -0.0661
AFSVDYGELDF [PD-1 ITIM pTyr223 peptide variant V218A] | 0.0307
VFSVDYGELGF [PD-1 ITIM pTyr223 peptide variant D227G] | -1.31
VFSVDYGELCF [PD-1 ITIM pTyr223 peptide variant D227C] | -0.854
VNSVDYGELDF [PD-1 ITIM pTyr223 peptide variant F219N] | 0.243
VGSVDYGELDF [PD-1 ITIM pTyr223 peptide variant F219G] | 0.639
VFSNDYGELDF [PD-1 ITIM pTyr223 peptide variant V221N] | -1.45
VFSVDYGCLDF [PD-1 ITIM pTyr223 peptide variant E225C] | -0.897
VFSVDYAELDF [PD-1 ITIM pTyr223 peptide variant G224A] | 1
VFSVDYSELDF [PD-1 ITIM pTyr223 peptide variant G224S] | 0.528
EFSVDYGELDF [PD-1 ITIM pTyr223 peptide variant V218E] | -0.155
VFSVDYNELDF [PD-1 ITIM pTyr223 peptide variant G224N] | -0.336
VCSVDYGELDF [PD-1 ITIM pTyr223 peptide variant F219C] | -0.255

Binder | log2 enrichment
VFSVDYGALDF [PD-1 ITIM pTyr223 peptide variant E225A] | -0.501
VFSVAYGELDF [PD-1 ITIM pTyr223 peptide variant D222A] | 1.52
SFSVDYGELDF [PD-1 ITIM pTyr223 peptide variant V218S] | 0.0685
VFSVDYGELDC [PD-1 ITIM pTyr223 peptide variant F228C] | -1.54
VFSVDYEELDF [PD-1 ITIM pTyr223 peptide variant G224E] | -0.506
VHSVDYGELDF [PD-1 ITIM pTyr223 peptide variant F219H] | 0.536
VFSVDYGQLDF [PD-1 ITIM pTyr223 peptide variant E225Q] | 0.0512
VFCVDYGELDF [PD-1 ITIM pTyr223 peptide variant S220C] | -0.382
VFSVDYGEADF [PD-1 ITIM pTyr223 peptide variant L226A] | -1.51
VFEVDYGELDF [PD-1 ITIM pTyr223 peptide variant S220E] | -0.481
VFSVDYGEEDF [PD-1 ITIM pTyr223 peptide variant L226E] | -1.51
VFSVDYGDLDF [PD-1 ITIM pTyr223 peptide variant E225D] | -0.183
VFSTDYGELDF [PD-1 ITIM pTyr223 peptide variant V221T] | -0.962
VTSVDYGELDF [PD-1 ITIM pTyr223 peptide variant F219T] | 0.41
TFSVDYGELDF [PD-1 ITIM pTyr223 peptide variant V218T] | -0.0485
VFSVTYGELDF [PD-1 ITIM pTyr223 peptide variant D222T] | 0.636
VFSVDYQELDF [PD-1 ITIM pTyr223 peptide variant G224Q] | -0.168
VFDVDYGELDF [PD-1 ITIM pTyr223 peptide variant S220D] | -0.682
VFSVDYDELDF [PD-1 ITIM pTyr223 peptide variant G224D] | -0.746
VFQVDYGELDF [PD-1 ITIM pTyr223 peptide variant S220Q] | -0.0797
